The sample as a whole holds a higher share of hits than the screen did.
TTR transcr act: TTR transcription activation, primary screen. AID 1117267. 92,000 compounds, 1.3% hits. activation, % at 16.7 µM. SH-SY5Y TTR promoter Gaussia luciferase, luminescence; 100% = recombinant luciferase protein wells;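 active means activation above the mean of all tested compounds plus 3 SD, cut at about 9.5% in these data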;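 further: cells exposed to compounds for one day before reading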
TTR inh HuH7: counter-screen for TTR activators: TTR transcription inhibitors in HuH7 cells | shares compounds with TTR transcr act | HuH7 TTR promoter-Gaussia luciferase reporter, luminescence | inhibition, % at 16.7 µM | 1,100 compounds, 4% hits | AID 1117279;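 active means average inhibition above the solvent-only control wells' mean plus 3 SD, cut at about 15% in these data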;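 further: inhibitors lower well luminescence so higher value means more inhibition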
TTR up confirm: confirmation of human transthyretin transcription activators; AID 1117280; SHSY5Y TTR promoter Gaussia luciferase, luminescence; 100% = purified Lucia enzyme wells, no cells; shares compounds with TTR transcr act; 1,100 tested, under 10 active; activation, % at 16.7 µM;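 active means mean activation above a set limit taken from the earlier primary screen, cut at about 11% in these data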
A number is an active result; . = inactive.

SMILES	TTR transcr act	others
COc1ccc(-c2cn(-c3ccc(Cl)cc3)c3[n+]2CCCCC3)cc1	12	TTR inh HuH7=.;TTR up confirm=.
CCNc1nc(NC(C)CC)nc(Oc2ccc(OCC)nn2)n1 (centres undefined)	12.6	TTR inh HuH7=.;TTR up confirm=.
O=S(=O)(Nc1ccccn1)c1cnc(Cl)c(Br)c1	20.4	TTR inh HuH7=.;TTR up confirm=.
Cc1sc2ncnc(NCC(c3ccco3)N(C)C)c2c1C (centres undefined)	.
C=CC[C@@H](CC(=O)N(CCO)Cc1ccccc1)C(=O)NC[C@H](OC(=O)[C@@H](CC=C)Cc1ccc(F)cc1)c1ccccc1	.
O=C(NCC1CCCO1)c1ccc2c(=O)n(-c3ccc(F)cc3)c(=S)[nH]c2c1 (centres undefined)	12	TTR inh HuH7=.;TTR up confirm=.
CC[C@H]1C/C=C\Cc2ccccc2[C@@H](C(=O)C[C@@H](O)CC(C)=O)OC1=O	.
COc1ccc(C(C)NC(=O)CCc2ccccc2)cc1 (centres undefined)	.
Cc1cc(NCCO)c2cc(O)ccc2n1	.
CCCCn1c(SCC(=O)Nc2oc(C)c3c(C)n[nH]c(=O)c23)nc2cc(S(N)(=O)=O)ccc21	.
CC(C)CC1CCCC12NC(=O)NC2=O (centres undefined)	.
COc1ccc(/C=C/C(=O)C2CC2)cc1COc1cccc(C)c1C	.
CN(CC(=O)Nc1ccc(F)c(F)c1F)C(=O)/C=C/c1ccco1	.
O=C(Nc1ccc2oc(-c3ccncc3)nc2c1)c1ccc(F)cc1	.
COc1ccc(NS(=O)(=O)c2cccc(C(=O)O)c2)cc1	.
Cc1cccc(Cn2cc(COC(=O)N(C)Cc3ccccc3)nn2)c1	.
CC1CCN(CC(=O)NCCc2ccc(F)cc2)CC1	.
CSCc1c(C(=O)Nc2ccc(N3CCOCC3)cc2)oc2ccccc12	14.2	TTR inh HuH7=.;TTR up confirm=.
COc1ccc(C(=O)Nc2ccc(C(=O)N3CCCC3)cc2)cc1[N+](=O)[O-]	.
NC1(C(=O)O)CSSC1	.
CC(C)NC(=O)C1(C)CCN1C(=O)c1cccc(F)c1 (centres undefined)	.
COC(=O)c1ccc(Cn2ccc3ccc(-c4ccc5ccn(C(=O)c6ccccc6)c5c4)cc32)cc1	.
OCC1OC(n2nnc3ccccc32)C(O)C(O)C1O (centres undefined)	.
Cc1nc2sc(C(c3cccc(F)c3)N3CCCCC3)c(O)n2n1 (centres undefined)	10	TTR inh HuH7=.;TTR up confirm=.
O=C(Cc1ccc2c(c1)OCO2)N1CCC(n2nc(-c3ccccc3)oc2=O)CC1	.
SMILES	TTR transcr act	others
CCOC(=O)c1cc2cc(OC)ccc2n1C1CCN(CCc2ccccc2)CC1	.
COc1cc(CCC(=O)OCC(=O)Nc2c(C)cc(C)cc2C)cc(OC)c1OC	.
Cc1occc1C(=O)Nc1cccc(Cl)c1Cl	.
Cc1ccc(F)cc1CNC(=O)C1CCC(=O)N(CCc2ccccc2)C1 (centres undefined)	.
Cc1cc(C)cc(NS(=O)(=O)c2c(C(=O)N3CCOCC3)c(C)n(C)c2C)c1	.
Cc1ccc(Cl)cc1NC(=O)CNC(=O)N1CC(=O)Nc2ccccc21	.
O=C(CCCSc1nc2ccccc2s1)NCc1ccc2c(c1)OCO2	.
CCn1nnc(C(=O)O)c1C(=O)O	9.9	TTR inh HuH7=.;TTR up confirm=.
Cc1ccc([C@H]2C[C@H](n3cc(COC(=O)c4ccccc4)nn3)[C@@H](O)CN2C(=O)C2CCCCC2)cc1	.
Cn1c(=O)n(C)c2cc(NC(=O)c3ccccc3NS(C)(=O)=O)ccc21	.
CC(C)(C)OC(=O)N[C@@H](Cc1ccccc1)C(=O)N[C@@H](CO)[C@H](O)[C@@H]1C[C@@H]1C(=O)NC1CC1	.
COCC(=O)Nc1cc(=O)n(C)c(=O)n1C	11	TTR inh HuH7=.;TTR up confirm=.
O=C(COC(=O)c1ccc(O)cc1O)Nc1ccc2ccccc2c1	21.2	TTR inh HuH7=.;TTR up confirm=.
COCCN(CC1CCCN(C2Cc3ccccc3C2)C1)C(=O)CSC (centres undefined)	.
COc1ccc(S(=O)(=O)N2CCN(Cc3ccccc3OC)CC2)cc1	.
Cc1ccccc1Cn1cc(COC(=O)N(C)Cc2ccccc2)nn1	11.9	TTR inh HuH7=17.6;TTR up confirm=.
CNC(=O)COc1coc(CN2CCN(c3ccc(F)cc3)CC2)cc1=O	.
CC(C)Oc1ccc(CNC(=S)N/N=C/c2ccc([N+](=O)[O-])cc2)cc1	.
COc1ccc(N(CC(=O)Nc2c(C)n(C)n(-c3ccccc3)c2=O)S(=O)(=O)c2ccc(F)cc2)cc1	.
COc1ccc(C=NNC(=O)CCCC(=O)NN=Cc2ccc(OC)c(OC)c2)cc1OC	.
COCCCNCCCCOc1ccc(OCc2ccccc2)cc1	34	TTR inh HuH7=.;TTR up confirm=.
COc1ccc(N(C(=O)CNC(=O)c2cccs2)C(C(=O)NC2CCCC2)c2ccncc2)cc1 (centres undefined)	.
CC(=O)c1sc(Nc2ccc3c(c2)OCO3)nc1C	.
COC(=O)[C@]12C[C@H](CC(=O)NCCC(C)C)C(=O)N(Cc3ccco3)C1=C[C@H](C1CCCC1)O[C@@H]2C	.
COc1ccc(OCC(NS(=O)(=O)c2ccc(-n3cnnn3)cc2)C(C)C)cc1 (centres undefined)	.
SMILES	TTR transcr act	others
Cc1cccc(NC(=S)N2CCN(c3ccccn3)CC2)c1	.
CC1SC(c2ccccc2Cl)NC1=O (centres undefined)	10.8	TTR inh HuH7=.;TTR up confirm=.
O[C@H]1CN(CC2CCCCC2)[C@@H](c2ccccc2)C[C@@H]1n1cc(C2CC2)nn1	.
O=C(Nc1nc2ccccc2s1)c1cccc(S(=O)(=O)N2CCc3ccccc32)c1	.
C=CCn1c(C)cc(C(=O)CSc2nnc3c(Cl)cc(Cl)cn23)c1C	22	TTR inh HuH7=.;TTR up confirm=.
O=C(COc1ccc(-n2cnnn2)cc1)Nc1ccc(F)c(F)c1	13	TTR inh HuH7=.;TTR up confirm=.
Cc1ccccc1CN[C@@H]1CC[C@@]23CCCN2C(=O)CCC[C@H]3C1	.
C[C@H](CO)N1C[C@H](C)[C@@H](CN(C)C(=O)Nc2ccccc2)Oc2ccc(NC(=O)CCC(F)(F)F)cc2C1=O	.
Cc1ccc(Cc2c(-c3ccccc3)nc3cc(C)c(Br)c(C)n23)cc1	11.7	TTR inh HuH7=.;TTR up confirm=.
COc1ccc(CNC(=O)O[C@H]2CC[C@@]34CCCN3C(=O)CCC[C@H]4C2)cc1OC	.
CN(CC(=O)N1CCCCC1)S(=O)(=O)c1ccc(Cl)cc1	.
COC(=O)[C@]12C[C@H](CC(=O)N3CCCCC3)C(=O)N(Cc3ccc(Cl)cc3Cl)C1=C[C@H](C(C)(C)C)O[C@@H]2C	.
COC(=O)c1ccc(CNC(=O)COC(=O)c2cccs2)cc1	.
COc1ccc(/C=C/C(=O)C2CC2)cc1Cn1nc(C)c([N+](=O)[O-])c1C	.
N=c1sccn1CC(=O)Nc1cccc2ccccc12	.
CCOc1ccc(NC(=O)CN2CCN(CC(=O)Nc3ccccc3OC)CC2)cc1	.
COc1ccc(C(=O)N/N=C/c2ccc(OC(=O)c3cccc4ccccc34)c([N+](=O)[O-])c2)cc1	.
COC1OC(COCc2ccccc2)C2OC(C)(C)OC2C1O (centres undefined)	.
Cc1ccc(C(C)C)c(OCC(=O)OCC(=O)c2c(N)n(C)c(=O)n(C)c2=O)c1	.
Nc1ccc(Br)cc1C(=O)O	.
CCn1c(=O)n2n(c1=O)[C@H]1C[N+](Cc3ccc4c(c3)OCO4)=C(N)NC1=C(C)C2	.
CN(CCc1ccccc1)C(=O)c1cccc(NC(=O)Cc2cccc(NC(=O)C3CCN(C(=O)C4CCCC4)CC3)c2)c1	.

From PubChem
